# According to PubChem BioAssay AID1494156 (National Center for Advancing Translational Sciences (NCATS), 2020):
# Records with an inconclusive call do not appear. Unmarked numbers belong to inactive results. Activity calls are given as the source filed them. Calls come from the whole dose curve.
# Assay: VSV-G qHTS counterscreen for inhibitors of MERS-S pseudo-typed particle cell entry
# Details: VSV-G pseudotyped particle cell entry, luciferase counterscreen; series mostly up to 57.1 µM
Compound,Potency,"activity, negative = inhibition"
Oc1c(Cl)cc(Cl)c(Cl)c1Cc1c(O)c(Cl)cc(Cl)c1Cl,1.08 µM (active),–
CCN(CC)Cc1cc(Nc2ccnc3cc(Cl)ccc23)ccc1O,24.1 µM (active),–
CCc1c2c(nc3ccc(OC(=O)N4CCC(N5CCCCC5)CC4)cc13)-c1cc3c(c(=O)n1C2)COC(=O)[C@]3(O)CC,10.8 µM (active),–
C[n+]1c2cc(N)ccc2cc2ccc(N)cc21 (tested in a mixture with another compound),1.71 µM (active),–
O=C(O)c1cc(O)c2c(c1)[C@H]([C@H]1c3cc(C(=O)O)cc(O)c3C(=O)c3c(O[C@@H]4O[C@H](CO)[C@@H](O)[C@H](O)[C@H]4O)cccc31)c1cccc(O[C@@H]3O[C@H](CO)[C@@H](O)[C@H](O)[C@H]3O)c1C2=O,7.44 µM (active),–
Cc1nnc2n1-c1sc(CCc3ccc(CC(C)C)cc3)cc1C(c1ccccc1Cl)=NC2C (stereo not given),24.1 µM (active),–
O=c1c(C2CC(c3ccc(-c4ccc(Br)cc4)cc3)Cc3ccccc32)c(O)sc2ccccc12 (stereo not given),6.07 µM (active),–
CN(C)[C@@H](CCOc1cccc2ccccc12)c1ccccc1,21.5 µM (active),–
COc1cccc2c1C(=O)c1c(O)c3c(c(O)c1C2=O)C[C@@](O)(C(=O)CO)C[C@@H]3O[C@H]1C[C@H](N)[C@@H](O)[C@H](C)O1,2.41 µM (active),–
COC(=O)C[C@](O)(CCCC(C)(C)O)C(=O)O[C@@H]1C(OC)=C[C@]23CCCN2CCc2cc4c(cc2[C@H]13)OCO4,0.482 µM (active),–
Cc1cc(-n2c(=O)[nH]c(=O)n(C)c2=O)ccc1Oc1ccc(S(=O)(=O)C(F)(F)F)cc1,9.61 µM (active),–
CN1CCCCC1CCN1c2ccccc2Sc2ccc(S(C)=O)cc21 (stereo not given),27.1 µM (active),–
Cc1cn([C@H]2C[C@H](N=[N+]=[N-])[C@@H](CO)O2)c(=O)[nH]c1=O,0.304 µM (active),–
CC(C)C[C@H](NC(=O)[C@H](CCc1ccccc1)NC(=O)CN1CCOCC1)C(=O)N[C@@H](Cc1ccccc1)C(=O)N[C@@H](CC(C)C)C(=O)[C@@]1(C)CO1,0.192 µM (active),–
Cc1ccc(NC(=O)c2ccc(CN3CCN(C)CC3)cc2)cc1Nc1nccc(-c2cccnc2)n1,17.1 µM (active),–
Cc1nn(C)c2c1C(c1ccccc1F)=NCC(=O)N2C,6.07 µM (active),–
COc1cc2c(cc1Cc1cccc(Cl)c1F)c(=O)c(C(=O)O)cn2[C@H](CO)C(C)C,0.192 µM (active),–
COc1ccc2cc1Oc1ccc(cc1)C[C@H]1c3c(cc4c(c3Oc3cc5c(cc3OC)CCN(C)[C@@H]5C2)OCO4)CCN1C,21.5 µM (active),–
CC[C@@H]([C@H](C)O)n1ncn(-c2ccc(N3CCN(c4ccc(OC[C@@H]5CO[C@@](Cn6cncn6)(c6ccc(F)cc6F)C5)cc4)CC3)cc2)c1=O,6.81 µM (active),–
CCOc1cc2ncc(C#N)c(Nc3ccc(OCc4ccccn4)c(Cl)c3)c2cc1NC(=O)/C=C/CN(C)C,–,-3.61% [at 11.2 µM]
CC(=O)Oc1ccccc1C(=O)Nc1ncc([N+](=O)[O-])s1,10.8 µM (active),–
CC(C)(C)c1ccc(C(=O)CCCN2CCC(OC(c3ccccc3)c3ccccc3)CC2)cc1,8.57 µM (active),–
C[C@@H](c1nc(-c2ccc(C#N)cc2)cs1)[C@](O)(Cn1cncn1)c1cc(F)ccc1F,2.15 µM (active),–
CCCN1C[C@H](C)[C@@H](O)[C@](C)(O)[C@@H](CC)OC(=O)[C@H](C)[C@@H](O[C@H]2C[C@@](C)(OC)[C@@H](O)[C@H](C)O2)C(C)[C@@H](O[C@@H]2O[C@H](C)C[C@H](N(C)C)[C@H]2O)[C@](C)(O)C[C@H]1C (stereo not given in full),inactive,–
Nc1nc(Cl)nc2c1ncn2C1CC(O)C(CO)O1 (stereo not given),9.61 µM (active),–
C=C1c2c(Cl)ccc(O)c2C(O)=C2C(=O)[C@@]3(O)C(O)=C(C(N)=O)C(=O)[C@@H](N(C)C)[C@@H]3[C@@H](O)[C@H]12,19.2 µM (active),–
CC(C)OC(=O)OCOP(=O)(CO[C@H](C)Cn1cnc2c(N)ncnc21)OCOC(=O)OC(C)C,0.0192 µM (active),–
N#CC(c1ccc(Cl)cc1)c1c(Cl)cc(-n2ncc(=O)[nH]c2=O)cc1Cl (stereo not given),3.83 µM (active),–
O=C1c2c(O)ccc(O)c2C(=O)c2c(NCCNCCO)ccc(NCCNCCO)c21,0.541 µM (active),–
C=CC1(C)CC(=O)C2(O)C(C)(O1)C(OC(C)=O)C(OC(=O)CCN(C)C)C1C(C)(C)CCC(O)C12C (stereo not given),inactive,–
